Records with an inconclusive call do not appear. Active and inactive are the calls of the source. Calls follow the shape of the dose curve; as a rule, active = well fitted inhibition curve with a large enough effect; inconclusive = small, poorly fitted or top-dose-only effect; inactive = flat fitted curve, though single readings scatter.
Assays:
GB4 = experiment: qHTS profiling for inhibitors of Plasmodium falciparum proliferation (AID 504749); details: P. falciparum in erythrocytes, SYBR Green DNA, 72 h; series mostly up to 28.7 µM
Summary of the method: (§1)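 Readout was DNA-dye fluorescence from lysed cultures, ex 485/em 535 nm. Parasitized red cells had grown 72 h with compound; data scaled between 0.29 uM artemisinin and DMSO wells and corrected using vehicle-only plates.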

HB3 = experiment: as above; details: P. falciparum in erythrocytes, SYBR Green DNA, 72 h; series mostly up to 28.7 µM
Summary of the method: as §1

ICS = experiment: as above; details: P. falciparum in erythrocytes, SYBR Green DNA, 72 h; series mostly up to 28.7 µM
Summary of the method: as §1

JCK = experiment: as above; details: P. falciparum in erythrocytes, SYBR Green DNA, 72 h; series mostly up to 28.7 µM
Summary of the method: as §1

N140 = experiment: as above; details: P. falciparum in erythrocytes, SYBR Green DNA, 72 h; series mostly up to 28.7 µM
Summary of the method: as §1

P93_24 = experiment: as above; details: P. falciparum in erythrocytes, SYBR Green DNA, 72 h; series mostly up to 28.7 µM
Summary of the method: as §1

P94_40 = experiment: as above; details: P. falciparum in erythrocytes, SYBR Green DNA, 72 h; series mostly up to 28.7 µM
Summary of the method: as §1

PAD = experiment: as above; details: P. falciparum in erythrocytes, SYBR Green DNA, 72 h; series mostly up to 28.7 µM
Summary of the method: as §1

PC15 = experiment: as above; details: P. falciparum in erythrocytes, SYBR Green DNA, 72 h; series mostly up to 28.7 µM
Summary of the method: as §1

PC26 = experiment: as above; details: P. falciparum in erythrocytes, SYBR Green DNA, 72 h; series mostly up to 28.7 µM
Summary of the method: as §1

PC49 = experiment: as above; details: P. falciparum in erythrocytes, SYBR Green DNA, 72 h; series mostly up to 28.7 µM
Summary of the method: as §1

SC27B = experiment: as above; details: P. falciparum in erythrocytes, SYBR Green DNA, 72 h; series mostly up to 28.7 µM
Summary of the method: as §1

TAB109 = experiment: as above; details: P. falciparum in erythrocytes, SYBR Green DNA, 72 h; series mostly up to 28.7 µM
Summary of the method: as §1

TAB113 = experiment: as above; details: P. falciparum in erythrocytes, SYBR Green DNA, 72 h; series mostly up to 28.7 µM
Summary of the method: as §1

TAB165 = experiment: as above; details: P. falciparum in erythrocytes, SYBR Green DNA, 72 h; series mostly up to 28.7 µM
Summary of the method: as §1

W2 = experiment: as above; details: P. falciparum in erythrocytes, SYBR Green DNA, 72 h; series mostly up to 28.7 µM
Summary of the method: as §1

CRL-7250 = normal cell line; experiment: Cytotoxic Profiling of Annotated Libraries Using Quantitative High-Throughput Screening (AID 1296008); details: Five cell lines viability, CellTiter-Glo ATP luminescence, 48-72 h; max response: stronger effect = lower value; as to max response: % is scaled to controls: 0 for no effect and ±100 for the full control effect
Summary of the method: (§2)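 Cells exposed to compounds for 48 or 72 hr at 37 degrees Celsius. Viability read as ATP-coupled luminescence with CellTiter-Glo after 10 min at room temperature.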

HEK293 = experiment: as above; details: Five cell lines viability, CellTiter-Glo ATP luminescence, 48-72 h; max response: stronger effect = lower value
Summary of the method: as §2

HaCat = experiment: as above; details: Five cell lines viability, CellTiter-Glo ATP luminescence, 48-72 h; max response: stronger effect = lower value
Summary of the method: as §2

KB-3-1 = experiment: as above; details: Five cell lines viability, CellTiter-Glo ATP luminescence, 48-72 h; max response: stronger effect = lower value
Summary of the method: as §2
Also: nearly all actives have a fitted effect of over 60% in size.
Potency is read from the fitted curve at half-maximal effect.

Nc1ccc(S(=O)(=O)NC(=O)c2ccccc2)cc1
inactive: Potency (GB4) | Potency (HB3) | Potency (ICS) | Potency (JCK) | Potency (N140) | Potency (P93_24) | Potency (P94_40) | Potency (PAD) | Potency (PC15) | Potency (PC26) | Potency (PC49) | Potency (SC27B) | Potency (TAB109) | Potency (TAB113) | Potency (TAB165) | Potency (W2) | max response (CRL-7250) -4.44% | outcome (HEK293) | outcome (HaCat) | max response (KB-3-1) 18.9%

CC(=O)CCC(=O)O
inactive: Potency (GB4) | Potency (HB3) | Potency (ICS) | Potency (JCK) | Potency (N140) | Potency (P93_24) | Potency (P94_40) | Potency (PAD) | Potency (PC15) | Potency (PC26) | Potency (PC49) | Potency (SC27B) | Potency (TAB109) | Potency (TAB113) | Potency (TAB165) | Potency (W2) | max response (CRL-7250) -8.02% | outcome (HEK293) | outcome (HaCat) | max response (KB-3-1) 2.58%

Cc1c(Cl)cccc1Nc1ccccc1C(=O)O
active: Potency (W2) 9.53 µM
inactive: Potency (GB4) | Potency (JCK) | Potency (N140) | Potency (P93_24) | Potency (P94_40) | Potency (PAD) | Potency (PC15) | Potency (PC26) | Potency (PC49) | Potency (SC27B) | Potency (TAB109) | Potency (TAB113) | Potency (TAB165) | outcome (CRL-7250) | outcome (HEK293) | outcome (HaCat) | max response (KB-3-1) -2.57%

CCn1cc(C(=O)O)c(=O)c2cnc(N3CCNCC3)nc21
inactive: Potency (GB4) | Potency (HB3) | Potency (JCK) | Potency (N140) | Potency (P93_24) | Potency (P94_40) | Potency (PAD) | Potency (PC15) | Potency (PC26) | Potency (PC49) | Potency (SC27B) | Potency (TAB109) | Potency (TAB113) | Potency (TAB165) | Potency (W2) | max response (CRL-7250) -6.3% | outcome (HEK293) | max response (HaCat) -4.47% | max response (KB-3-1) -0.342%

CCCc1c(OCCCCc2nn[nH]n2)ccc(C(C)=O)c1O
inactive: Potency (GB4) | Potency (HB3) | Potency (ICS) | Potency (JCK) | Potency (N140) | Potency (P93_24) | Potency (P94_40) | Potency (PAD) | Potency (PC15) | Potency (PC26) | Potency (SC27B) | Potency (TAB109) | Potency (TAB113) | Potency (TAB165) | max response (CRL-7250) -1.12% | outcome (HEK293) | outcome (HaCat) | max response (KB-3-1) -12.2%

C[C@H]1O[C@@H](n2cc(F)c(=O)[nH]c2=O)[C@H](O)[C@@H]1O
active: Potency (HaCat) 10.6 µM
inactive: Potency (GB4) | Potency (HB3) | Potency (JCK) | Potency (N140) | Potency (P93_24) | Potency (P94_40) | Potency (PAD) | Potency (PC15) | Potency (PC26) | Potency (PC49) | Potency (SC27B) | Potency (TAB109) | Potency (TAB113) | Potency (TAB165) | Potency (W2) | max response (CRL-7250) -5.52% | outcome (HEK293) | max response (KB-3-1) -0.506%

COc1cc(C)c(Cc2cnc(N)nc2N)cc1OC
active: Potency (GB4) 3.79 µM
inactive: Potency (ICS) | Potency (JCK) | Potency (N140) | Potency (P93_24) | Potency (P94_40) | Potency (PAD) | Potency (PC15) | Potency (PC26) | Potency (PC49) | Potency (SC27B) | Potency (TAB109) | Potency (TAB113) | Potency (TAB165) | max response (CRL-7250) 0.178% | outcome (HEK293) | outcome (HaCat) | max response (KB-3-1) 7.84%

Source: PubChem BioAssay (NCATS)
